Data as given in PubChem BioAssay (NCI).
About 83,000 compounds went through this panel and 20% of them were active in at least one assay; those are over-represented in the sample as a whole.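 48-hour exposure, single concentration, 96-well plates; percent growth endpoint where 0 means no net growth. Active: below 10.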 The source made the active and inactive calls.

Key:
Assay in all cases: NCI-60 one-dose screen, 48 h (100 = growth as untreated, 0 = no growth, -100 = all killed)
Settings in all cases: 10 µM unless noted
[1] = system: T-47D breast
[2] = system: BT-549 breast
[3] = system: MDA-MB-435 melanoma
[4] = system: SW-620 colon
[5] = system: MCF7 breast
[6] = system: HCT-116 colon
[7] = system: HCC-2998 colon
[8] = system: KM12 colon

Measured: growth

Cc1ccc(CNc2ccc(Cl)cc2NCc2ccc(C)c(O)c2)cc1O
active: [5] 9.21% | [8] -1.46%
inactive: [1] 11.3% | [2] 39.9% | [3] 30.9% | [4] 25.9% | [6] 24.4% | [7] 22.7%

CCCCCCCCCCCCCCCCCCOc1ccccc1CC(=O)NCC[N+]1(C)CCCC1
inactive: [1] 69.9% | [2] 67.2% | [3] 67.4% | [4] 64.7% | [5] 53.1% | [6] 55.9% | [7] 32.7% | [8] 18.9%

O=C(CI)NC1Oc2ccccc2-c2oc(=O)c(-c3ccccc3)cc21 (stereo not given)
inactive: [3] 17.9% | [7] 78.2%
active: [1] -42.4% | [2] -55.7% | [4] -48.3% | [5] -53.3% | [6] -37.5% | [8] 2.37%

C[C@]12C=CC(=O)C=C1CCC1C2[C@@H](O)C[C@@]2(C)C1CC[C@]2(O)C(=O)COC(=O)CCC(=O)O (stereo not given in full)
inactive: [1] 111% | [2] 89.7% | [3] 99.9% | [4] 105% | [5] 96.5% | [6] 107% | [7] 110% | [8] 109%

Cc1oc(-c2ccc(Cl)cc2)nc1/C=C/C(=O)c1ccccc1
inactive: [1] 79.5% | [2] 84.8% | [3] 103% | [4] 104% | [5] 49.9% | [6] 99.5% | [7] 103% | [8] 100%

CC1=C(Nc2ccc(N3CCN(C)CC3)cc2)C(=O)c2cncnc2C1=O
active: [1] -44.2% | [3] -83.7% | [6] 6.39%
inactive: [2] 101% | [4] 75.8% | [5] 61.9% | [7] 126% | [8] 91.2%

COC(C(=O)[C@@H](O)[C@@H](C)O)[C@@H]1Cc2cc3cc(O[C@H]4C[C@@H](O[C@H]5C[C@@H](O)[C@H](O)C(C)O5)[C@H](O)C(C)O4)c(C)c(O)c3c(O)c2C(=O)[C@H]1O[C@H]1C[C@@H](O[C@H]2C[C@@H](O[C@H]3C[C@@H](O)[C@H](OC)C(C)O3)[C@@H](O)C(C)O2)[C@H](O)C(C)O1 (stereo not given in full)
active: [1] -0.919% | [2] -22.9% | [3] -54.2% | [5] 6.29% | [7] 1.1%
inactive: [4] 11.3% | [6] 12.1% | [8] 13.7%

CCCCCCNC(=O)Oc1ccc(/C(=C(/C)Cc2ccc(OC)cc2)c2ccc(OCCCN(C)C)cc2)cc1
inactive: [1] 18.9% | [2] 79% | [3] 19.5% | [7] 35.2% | [8] 35.6%
active: [4] -21.8% | [5] 8.65% | [6] -52.2%

Oc1c(Cl)cc(Cl)cc1/C=N/Nc1nnc(N/N=C/c2cc(Cl)cc(Cl)c2O)c2ccccc12
inactive: [1] 14.8% | [2] 15.7% | [3] 14.2% | [4] 17.2% | [6] 10% | [7] 33.1%
active: [5] 7.3% | [8] 6.29%

COc1ccc2c(O)c(/C=C3\N=Nc4ncccc43)oc2c1C[C@H]1CCNC[C@H]1F
inactive: [1] 41.5%
active: [2] -54.6% | [3] 7.14% | [4] -15.5% | [5] 2.59% | [6] -6.67% | [7] 0.205% | [8] -17.4%

C=CCn1c(SCC(=O)NCc2cc(C)c(O)c(C)c2)nc2ccc(Cl)cc2c1=O
inactive: [1] 103% | [2] 113% | [3] 107% | [4] 102% | [5] 91.3% | [6] 102% | [7] 110% | [8] 104%

C=C1C(=O)O[C@H]2[C@H]1CC/C(COC(=O)CSCCSCC(=O)OC/C1=C/CC[C@@]3(C)O[C@H]3[C@H]3OC(=O)C(=C)[C@@H]3CC1)=C\CC[C@@]1(C)O[C@@H]21
inactive: [1] 29.5% | [3] 34.3% | [5] 18.1% | [7] 25.8% | [8] 51.1%
active: [2] -16.3% | [4] 2.85% | [6] -31.6%

O=C(Nc1nc2ccc(F)cc2s1)c1cccnc1Nc1ccc(Cl)cc1
inactive: [2] 31.8% | [3] 29.2% | [4] 49.8% | [5] 17.7% | [6] 14.2% | [7] 31.1% | [8] 31.3%
active: [1] -0.413%

O=C(O)CNC1=C(Cl)C(=O)c2ccccc2C1=O
inactive: [1] 78.1% | [2] 87.5% | [3] 102% | [4] 102% | [5] 81.8% | [6] 100% | [7] 114% | [8] 104%

CCN(CC)c1ccc(/C=C/C(=O)c2ccc(Nc3nc(Nc4ccccc4)nc(Nc4ccccc4)n3)cc2)cc1
inactive: [1] 12.3% | [2] 52.1% | [3] 51.4% | [4] 70.3% | [5] 29.2% | [6] 50.2% | [7] 66.5% | [8] 45.4%
